For eleven molecules, z-score and composite z-score results are on record in PubChem BioAssay.

Test [1] in a line: optical density shifts of acrAB sulA E. coli – strain DRC41, OD650, 48 h, E. coli filamentation inducer project, primary screen (AID 1152).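 Note: E. coli MC1000 strain DRC41 lacking acrAB efflux pump and sulA.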 To be noted: higher = more signal, called active from +8 up or from −8 down.
Test [2] in a line: probe aLefty1 binding on compound microarray – biochemical, small-molecule microarray, 635/667 nm fluorescence, primary screen (AID 1153).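 Note: score merges spot fluorescence with signal-to-noise ratio from the scanned slide images.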 To be noted: higher = more signal.
Test [3] in a line: plasmodial surface anion channel blockers, osmotic lysis – cell-based, P. falciparum Indochina, OD700, 1 h, primary screen (AID 1154). As to conditions: P. falciparum Indochina infected RBC osmotic lysis, higher = more signal, called active from +8 up or from −8 down.
Test [4] can be described thus: plasmodial surface anion channel blockers, osmotic lysis – cell-based, P. falciparum Indochina, OD700, 2 h, primary screen (AID 1155).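 Note: lysis reports solute entry through the parasite surface anion channel PSAC.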 To be noted: P. falciparum Indochina infected erythrocytes, higher = more signal, called active from +8 up or from −8 down.
The nature of test [5]: changes in parasitized red cell lysis, either direction – P. falciparum Indochina, OD700, 3 h, PSAC antagonist project, primary screen (AID 1156). To be noted: P. falciparum-infected erythrocytes, osmotic lysis, higher = more signal, called active from +8 up or from −8 down.
The nature of test [6]: plasmodial surface anion channel blockers, osmotic lysis – cell-based, P. falciparum Indochina, OD700, 18 h, primary screen (AID 1157). To be noted: P. falciparum Indochina infected erythrocytes, osmotic lysis OD700, 18 h; higher = more signal, called active from +8 up or from −8 down.
Test [7] is described as follows: S6 kinase pathway phospho-S6 level changes – cell-based, A549, cytoblot, luminescence, serum-stimulated, primary screen (AID 1158).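 Note: serum-stimulated A549 lung adenocarcinoma cells; signal is phosphorylated S6 detected by cytoblot immunostaining with HRP secondary.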 To be noted: 5 h, higher = more signal.
Test [8] has as its target NADPH oxidase 2 (Homo sapiens) (UniProt P04839). The test is described as follows: compounds shifting NOX2 Amplex Red fluorescence – cell-based, HEK293-NOX2, PMA-stimulated, NOX inhibitor project, primary screen (AID 1159). Note: test concentration not given here. To be noted: 45 min, higher = more signal, called active from +8 up or from −8 down.
The target of test [9] is NADPH oxidase 4 (Homo sapiens) (UniProt Q9NPH5). The test is described as follows: compounds shifting NOX4 Amplex Red fluorescence – cell-based, HEK293-NOX4, tetracycline-induced, NOX inhibitor project, primary screen (AID 1160). As to conditions: HEK293-NOX4, Amplex Red H2O2 fluorescence, 45 min; higher = more signal, called active from +8 up or from −8 down.
Sequence of NADPH oxidase 4 (Homo sapiens) (Q9NPH5 whole entry, looked up): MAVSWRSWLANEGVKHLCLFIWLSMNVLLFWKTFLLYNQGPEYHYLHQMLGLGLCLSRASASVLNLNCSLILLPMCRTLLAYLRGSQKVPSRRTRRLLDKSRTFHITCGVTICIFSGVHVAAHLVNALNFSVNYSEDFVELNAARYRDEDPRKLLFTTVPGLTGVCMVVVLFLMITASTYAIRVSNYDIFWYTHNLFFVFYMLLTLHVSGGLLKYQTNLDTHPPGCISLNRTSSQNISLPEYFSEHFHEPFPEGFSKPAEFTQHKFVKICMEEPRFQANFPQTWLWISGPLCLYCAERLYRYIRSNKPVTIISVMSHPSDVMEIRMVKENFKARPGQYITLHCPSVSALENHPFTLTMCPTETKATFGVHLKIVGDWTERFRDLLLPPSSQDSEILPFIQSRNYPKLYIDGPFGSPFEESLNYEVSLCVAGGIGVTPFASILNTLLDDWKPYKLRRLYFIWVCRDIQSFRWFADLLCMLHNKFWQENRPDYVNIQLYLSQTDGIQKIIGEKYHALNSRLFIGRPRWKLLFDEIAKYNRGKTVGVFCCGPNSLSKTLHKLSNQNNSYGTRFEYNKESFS
In test [10] the target is NADPH oxidase 5 (Homo sapiens) (UniProt Q96PH1). The test is described as follows: compounds shifting NOX5 Amplex Red fluorescence – cell-based, HEK293-NOX5, NOX inhibitor project, primary screen (AID 1161). To be noted: HEK293-NOX5, ionomycin, 45 min, higher = more signal.
Sequence of NADPH oxidase 5 (Homo sapiens) (Q96PH1 whole entry, looked up): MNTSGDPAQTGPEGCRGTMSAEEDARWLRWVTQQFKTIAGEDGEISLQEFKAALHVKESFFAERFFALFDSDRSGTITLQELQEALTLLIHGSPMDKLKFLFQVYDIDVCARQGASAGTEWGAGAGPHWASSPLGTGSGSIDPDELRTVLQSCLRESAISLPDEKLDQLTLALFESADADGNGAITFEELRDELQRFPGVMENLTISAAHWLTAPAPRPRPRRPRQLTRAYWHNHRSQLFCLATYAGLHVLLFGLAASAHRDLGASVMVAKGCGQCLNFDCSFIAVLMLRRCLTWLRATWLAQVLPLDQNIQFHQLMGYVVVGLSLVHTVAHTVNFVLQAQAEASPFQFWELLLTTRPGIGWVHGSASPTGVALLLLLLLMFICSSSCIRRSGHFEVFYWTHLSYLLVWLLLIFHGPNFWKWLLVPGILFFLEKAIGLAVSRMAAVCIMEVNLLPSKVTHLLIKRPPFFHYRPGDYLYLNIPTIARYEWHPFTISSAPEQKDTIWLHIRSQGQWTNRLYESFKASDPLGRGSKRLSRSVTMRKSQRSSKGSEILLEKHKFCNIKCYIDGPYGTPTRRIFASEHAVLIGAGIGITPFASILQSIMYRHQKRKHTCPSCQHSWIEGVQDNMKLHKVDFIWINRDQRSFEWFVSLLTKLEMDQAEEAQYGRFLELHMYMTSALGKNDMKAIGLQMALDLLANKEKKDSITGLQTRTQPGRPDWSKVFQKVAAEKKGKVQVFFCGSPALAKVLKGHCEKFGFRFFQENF

Active and inactive are the calls of the source.

Sequence of NADPH oxidase 2 (Homo sapiens) (P04839 whole entry, looked up): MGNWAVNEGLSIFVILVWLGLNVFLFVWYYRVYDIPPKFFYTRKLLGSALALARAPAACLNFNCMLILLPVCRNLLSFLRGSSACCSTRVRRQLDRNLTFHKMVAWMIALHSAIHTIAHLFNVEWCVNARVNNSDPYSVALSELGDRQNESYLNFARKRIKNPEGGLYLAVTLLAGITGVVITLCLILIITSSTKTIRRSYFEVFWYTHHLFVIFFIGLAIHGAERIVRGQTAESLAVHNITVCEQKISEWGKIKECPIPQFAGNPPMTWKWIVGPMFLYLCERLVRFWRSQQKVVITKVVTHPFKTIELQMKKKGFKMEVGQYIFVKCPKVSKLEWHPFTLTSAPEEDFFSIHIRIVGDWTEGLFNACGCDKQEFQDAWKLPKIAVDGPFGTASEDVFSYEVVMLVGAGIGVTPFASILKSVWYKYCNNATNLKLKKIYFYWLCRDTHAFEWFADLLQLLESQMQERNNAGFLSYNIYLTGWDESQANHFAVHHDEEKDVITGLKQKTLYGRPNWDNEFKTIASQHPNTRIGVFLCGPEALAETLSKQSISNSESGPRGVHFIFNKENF

For the molecule `O=C(CS)NCCCCCNC(=O)[C@@H]1C[C@@H]2C(=O)N[C@@H](Cc3ccccc3)C(=O)N2[C@@H]1c1cccc(OCCO)c1`, the z-score in [1] was -0.145 (inactive); in [3], 2.5 (inactive); in [4] it was 0.148 (inactive); in test [5] it was -0.395 (inactive); in test [6] it was -0.0429 (inactive); in [7], -0.16. In addition, the z-score was 1.73 (inactive) in test [8], 0.924 (inactive) in test [9] and 0.226 in test [10]. This molecule also gave a composite z-score in [2] of -1.01.
`COC(=O)[C@@]1(Cc2ccc(OC)cc2)[C@H]2c3cc(C(=O)N4CCCC4)n(Cc4ccc(OC(F)(F)F)cc4)c3C[C@H]2CN1C(=O)c1ccccc1`: the z-score in [1] was -1.32 (inactive); in test [3], 2.24 (inactive); in test [4], 0.453 (inactive); in test [5] it was -0.0152 (inactive); in test [6], 1.06 (inactive); in test [7] it was -0.174. Also, the z-score is 1.11 (inactive) in test [8], 1.56 (inactive) in test [9] and 2.4 in test [10]. This molecule returned a composite z-score in [2] of 0.029.
Take `CCCNC(=O)[C@@]1(Sc2ccc(C)cc2)CC(=O)N(C(C)C)[C@@H]1c1ccc(CO)cc1I`: the z-score was -0.236 (inactive) in test [1]; 5.82 (inactive) in test [3]; 0.424 (inactive) in [4]; 0.0627 (inactive) in test [5]; 0.108 (inactive) in test [6]; -0.198 in [7]. Also, the z-score in test [8] was 2.46 (inactive); in test [9], -2.43 (inactive); in test [10], 0.276. In test [2], this molecule displayed a composite z-score of -0.0046.
Take `Cc1c(NC(=O)/C(C#N)=C/c2ccccc2Cl)c(=O)n(-c2ccccc2)n1C`: the z-score in test [1] is 1.32 (inactive); in test [3], 0.471 (inactive); in test [4] it was -1.52 (inactive); in test [5] it was -0.945 (inactive); in test [6], -1.34 (inactive); in test [7], 1.22. Moreover, the z-score is -3.65 (inactive) in test [8], -0.56 (inactive) in test [9] and 0.29 in [10]. Besides, the composite z-score in [2] is -0.296.
For the molecule `Cc1ccc(S[C@]2(C(=O)NC(C)C)CC(=O)N(Cc3ccccc3Cl)[C@@H]2c2ccc(CO)cc2)cc1`, the z-score in test [1] was -1.03 (inactive); in test [3], 3.11 (inactive); in [4], 0.0285 (inactive); in test [5], 1.5 (inactive); in test [6], 0.253 (inactive); in test [7], -0.026. Besides, the z-score in [8] was -0.984 (inactive); in test [9] it was -1.19 (inactive); in test [10], -0.486. Moreover, the composite z-score in test [2] was 0.0509.
For `CC(C)CCC[C@@H](C)[C@H]1CC[C@@]2(C)C3=C(CC[C@]12C)[C@@]1(C)CC[C@H](OC(=O)c2ccccc2)C(C)(C)C1CC3` (stereo not given in full), the z-score is 2.94 (inactive) in [1]; -0.44 (inactive) in [3]; -0.47 (inactive) in test [4]; -0.414 (inactive) in [5]; -1.26 (inactive) in test [6]; 1.64 in test [7]. The z-score is -0.898 (inactive) in test [8], 0.288 (inactive) in test [9] and 0.465 in test [10]. The composite z-score in test [2] was 0.0939.
On to `O=C1[C@@]23C=C(Br)[C@H](C[C@@H]2COC3)[C@@]12CO2`, for which the z-score in [1] was -1.07 (inactive); in [3] it was 0.297 (inactive); in [4], 0.0503 (inactive); in test [5] it was -0.497 (inactive); in [6], 0.258 (inactive); in test [7], -0.679. Moreover, the z-score in test [8] is 0.249 (inactive); in test [9] it was 0.218 (inactive); in test [10], 0.139. The same molecule came in with a composite z-score in [2] of -0.217.
Consider `C=C(CCCC)/C(=C/C[C@H](OC(C)=O)c1ccc(OCCO)cc1)c1cc(C(=O)OC)ccc1OC`, for which the z-score in test [1] was 0.564 (inactive); in [3] it was 24.5 (active); in test [4], 7.58 (inactive); in test [5], 2.3 (inactive); in test [6], 1.48 (inactive); in test [7] it was 0.376. The results for the z-score in test [8], in test [9] and in test [10] were -0.338 (inactive), -0.759 (inactive) and -1.56, respectively. This molecule also had a composite z-score in test [2] of -0.0378.
For the molecule `CO[C@H]1O[C@H](CO)[C@@H](OC(=O)Nc2cccc(F)c2)[C@H](OC(=O)Nc2ccccc2-c2ccccc2)[C@H]1OC(=O)Nc1ccccc1-c1ccccc1`, the z-score in test [1] is -0.732 (inactive); in [3], 4.41 (inactive); in test [4], 1.22 (inactive); in [5], -2.85 (inactive); in test [6] it was 0.937 (inactive); in test [7], -0.309. The z-score in test [8] was -5.73 (inactive); in test [9] it was -1.02 (inactive); in [10], -1.21. For the same molecule, the composite z-score in test [2] stood at 0.302.
In the case of `Cc1nc2cc(Br)ccc2c(=O)n1Cc1cccc(O)c1`, the z-score in test [1] was 0.685 (inactive); in [3], 0.73 (inactive); in test [4], 0.368 (inactive); in [5] it was 0.136 (inactive); in test [6], 0.377 (inactive); in test [7], -0.257. Moreover, the z-score in test [8] is -0.763 (inactive); in [9], -0.191 (inactive); in test [10] it was -0.302. In addition, the composite z-score in test [2] was -0.216.
Consider `CC(=O)NCCCC[C@@H]1NC(=O)[C@H]2C[C@@H](C(=O)NCCCCCNC(=O)CS)[C@@H](c3cccc(OCCO)c3)N2C1=O`, for which the z-score in test [1] is -0.486 (inactive); in test [3] it was 1.85 (inactive); in [4] it was 0.461 (inactive); in test [5], -0.369 (inactive); in test [6], 0.227 (inactive); in [7], 0.0439. Besides, the z-score in test [8] was 1.87 (inactive); in test [9] it was 0.825 (inactive); in test [10], 0.697. The molecule further yielded a composite z-score in [2] of -0.0573.
